Screening results deposited in PubChem BioAssay by SRMLSC.
Sampled rows, rich in hits. Any-hit rate of the full collection: about 6.3%.
DPM-DC inhibit = blocks S. pneumoniae diphosphomevalonate decarboxylase; purified DPM-DC, PK/LDH coupled NADH fluorescence; actives 0.49% (n = 65,000); calls only at 10 µM;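 active = the 320 compounds with the highest percent inhibition in the single-dose primary screen, excluding strongly autofluorescent ones, cut at about 32% in these data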;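 also: kinetic rate of NADH fluorescence loss reporting ADP formed by the decarboxylase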
Abs 340nm = absorbance at 340 nm | compound absorbance at 340 nm, fold over control | fold change at 10 µM | 65,000 tested, under 10 active;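 active = at 10 µM dose, initial 340 nm absorbance at least 2 fold that of control wells; inactive = change under 2 fold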;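 also: initial absorbance extrapolated from kinetic A340 decline of NADH oxidation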
Autofluor 339 = intrinsic fluorescence of library compounds, ex339/em460 – biochemical, MLSMR library, data from DPM-DC assay, artefact control, profiling panel | compound autofluorescence, ex339/em460 nm, NADH buffer; active compounds read high; 1 = no-compound wells, NADH background | fluorescence fold increase at 10 µM | actives 5.5% (n = 65,000);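 active = at 10 µM, mean starting fluorescence two-fold or more over control wells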;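 also: signal is the first read of a kinetic run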
NADH enzymes = inhibitors of enzymes used to reach an NAD/NADH endpoint; AID 774; coupled PK/LDH NADH assays, four targets; actives 0.02% (n = 65,000); IC50, µM (top dose mostly 10 µM), for inactives: top-dose inhibition;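 active = single-dose screening hits from any of four coupled enzyme assays that gave an IC50 when retested across doses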;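 also: the DPM-DC format reads NADH fluorescence rather than 340 nm absorbance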
Spn MK inh = blocks S. pneumoniae mevalonate kinase. purified MK, PK/LDH-coupled NADH absorbance 340 nm. inhibition, % at 10 µM. actives 0.48% (n = 65,000). AID 555;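 active = ranked among the strongest by inhibition in the single 10 µM screen, a fixed top-ranked set picked for dose follow-up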
Spn PMK inh = blocks S. pneumoniae phosphomevalonate kinase; inhibition, % at 10 µM; actives 0.49% (n = 65,000); purified PMK, PK/LDH-coupled NADH absorbance 340 nm;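 active = top-ranked compounds by inhibition in the single 10 µM screen, taking a fixed number of the strongest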;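 also: 0% = full reaction with DMSO carrier and 100% = background rate without enzyme reaction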
* = called active by the depositor; i = inactive; . = not tested or not shown; + = active, no number; [ ] = another dose, or the depositor's remark.

SMILES	DPM-DC inhibit	Abs 340nm	Autofluor 339	NADH enzymes	Spn MK inh	Spn PMK inh
Cc1ccc(OCc2nc(C#N)c(N3CCN(Cc4ccccc4)CC3)o2)cc1	i	1	1.1	3%	6	3
CCOc1ccc(-c2nnc(N)o2)cc1	i	1	1.1	4%	2	10
O=C(Nc1ccc2c(c1)OCCO2)c1ccc(NC(=O)C2CCCO2)cc1 (stereo not drawn)	i	1	1.1	4%	11	0
CN1CC=C2C(C#N)=C(N)C(C#N)(C#N)C(CCc3ccccc3)C2C1 (stereo not drawn)	i	1	2*	6%	3	1
Cc1cc(C)cc(CC2CC(=O)N(c3nc(C)cc(C)n3)C2=O)c1 (stereo not drawn)	i	0.89	1	10%	6	25*
O=C(O)CCCNCc1ccccc1F	i	0.98	1.1	5%	5	11
Cc1cccc(-n2nnc(C(=O)NCc3ccccn3)c2N)c1	i	0.97	0.84	6%	4	8
O=C(CN1CCN(C2CCCCC2)CC1)c1ccc2cc[nH]c2c1	.	1.1	2.1*	1%	0	1
COc1cc(CNc2ccc(N3CCOCC3)c(C(=O)O)c2)ccc1OCC(N)=O	+	0.99	2.3*	7%	6	2
CCOc1nc(-c2ccccc2)ccc1-c1noc(COc2ccccc2)n1	i	1.1	2.9*	3%	0	8
Clc1cccc(-c2ccc(/C=N/n3cnnc3)o2)c1	+	1.3	1.2	3716µM*	7	0
CCOC(=O)C1CCCN(c2c(N3CCc4ccccc4C3)c(=O)c2=O)C1 (stereo not drawn)	i	1.1	1.1	1%	0	3
COc1ccc(N2CC(C(=O)NCCCN3CCOCC3)CC2=O)cc1 (stereo not drawn)	i	1	1.1	17%	51*	0
Cc1nc2ccc(NC(=O)N3CCSCC3)cc2nc1C	.	1.1	1.9	3%	5	0
Cc1nc(NCc2ccco2)c(C#N)c2c1COC(C)(C)C2	i	1.1	2.7*	7%	4	0
N#Cc1cc2c(=O)n3ccccc3nc2n(CCN2CCOCC2)c1=O	.	1.1	3.9*	8%	4	12
O=C(CSc1nc2ccccc2nc1SCC(=O)N1CCOCC1)N1CCOCC1	i	1.1	1	1%	0	0
CCn1c(SCC(=O)Nc2cccc(C(C)=O)c2)nnc1C(C)C	+	1	1.2	35%	0	16
Cn1c(=N)c(S(=O)(=O)c2ccc(Cl)cc2)cc2c(=O)n3ccccc3nc21	i	0.98	1.8	6%	7	11
CCCCOc1ccc(OCCNS(=O)(=O)N(C)C)cc1	i	1	1.1	6%	6	11
O=C(Cn1c(=O)oc2ccccc21)N1CCN(c2ccc(N3CCOCC3)nn2)CC1	.	1.1	2.1*	12%	7	16
CC(C(=O)NCc1ccccc1)N(CCN1CCOCC1)C(=O)c1snc(C(N)=O)c1N (stereo not drawn)	i	1	2.4*	13%	4	10
Cc1ccc(CNC(=O)C2CCN(S(=O)(=O)c3c(C)noc3C)CC2)cc1	i	1	1	5%	+	19
C=CCSC1=C(C#N)C(c2ccc(OCC)cc2)CC(=O)N1 (stereo not drawn)	i	1	1.1	4%	0	10
Cc1nc2ccc3nc(NC(=O)c4ccco4)sc3c2s1	i	1.2	1.3	12%	1	30*
SMILES	DPM-DC inhibit	Abs 340nm	Autofluor 339	NADH enzymes	Spn MK inh	Spn PMK inh
CCOC(=O)c1c(NC(=O)CSc2nnc(-c3cccnc3)n2Cc2ccco2)sc(C)c1C	i	1.1	0.99	8%	6	18
Cc1ccc(C)c2[nH]c(=O)c(CN(CC3CCCO3)C(=O)NC3CCCCC3)cc12 (stereo not drawn)	i	1	1.6	4%	5	7
COC(=O)c1ccc(CSc2ncnc3c2sc2nc(N4CCOCC4)c4c(c23)CCCC4)o1	.	1.1	2.1*	0%	0	0
Cc1csc2ncc(C(=O)Nc3ccccc3Cl)c(=O)n12	+[fluoresces]	1	2*	3%	5	0
Cc1ccc(-n2sc3ccccc3c2=O)cc1S(=O)(=O)N1CCCCC1	+	1.1	1.2	70%	100*	20
CC(C)CNC(=O)COc1ccc2c3c(c(=O)oc2c1)CCC3	+	1.1	2*	19%	3	15
CCN1CCN(C(=O)CCCCCn2c(=O)[nH]c3cc(C(=O)OC)ccc3c2=O)CC1	i	0.98	2.6*	10%	3	19
CCOC(=O)c1cccc(S(=O)(=O)N(CCO)Cc2cc3cc(OC)c(OC)cc3[nH]c2=O)c1	i	1	1.3	3%	0	9
Cc1ccc2c(c1)c1c(n2CC2COC(C)(C)O2)C(=O)CCC1 (stereo not drawn)	.	1	2.2*	5%	9	1
O=C(NC1CCCCC1)C(c1ccccc1)N1CCCC1 (stereo not drawn)	i	1.1	1.1	3%	9	0
CS(=O)(=O)N(CC(=O)NCc1ccc2c(c1)OCO2)Cc1ccccc1	i	1	1.1	6%	6	1
N#Cc1ccc(-c2cccnc2)nc1SCC(=O)Nc1sc2c(c1C#N)CCC2	i	1.1	1.1	45%	62*	47
N#Cc1nc(-c2ccco2)oc1N1CCN(C(c2ccccc2)c2ccccc2)CC1	i	1.1	1.9	7%	12	8
CCOC(=O)c1cc2c(=O)n3cc(C)ccc3nc2n(Cc2cccnc2)c1=N	.	1	2.1*	2%	3	0
CC(=C1C(=O)c2ccccc2C1=O)N1CCC(C(N)=O)(N2CCCCC2)CC1	i	1.3	1	2%	5	2
Cc1ccccc1NC(=O)CSc1nc(N)c(C#N)c(-c2cccs2)c1C#N	i	1	1.6	5%	0	8
COc1ccc(-c2cc(C(=O)N3CCOCC3)c3cc(C)ccc3n2)cc1	.	1.1	3.7*	1%	2	0
COc1ccc(C(=O)CSc2nnc(-c3ccc(C)cc3)o2)cc1	i	1	1.1	3%	12	10
O=C(NCc1ccco1)c1cc(-c2ccccc2)c(N2CCOCC2)s1	i	1	1.1	5%	1	13
O=C(C1CCCN(c2ncccn2)C1)N1CCc2ccccc21 (stereo not drawn)	i	1	1.2	6%	0	18
Cc1cc(C)n2nc3nc4c(cc3c2n1)CCCC4	.	1.1	2.2*	6%	5	7
CN(C)c1oc(COc2ccc(F)cc2)nc1C#N	i	1	1.1	5%	10	4
CCOC(=O)CC1C(=O)NCCN1C(=O)c1cc2c(=O)n3ccccc3nc2s1 (stereo not drawn)	.	1.2	2.1*	2%	2	2
